Measurements from PubChem BioAssay.

Test system: XIP peptide (Xip251-270)
Test: small-molecule binders of XIP peptide, primary screen, biochemical, small-molecule microarray, fluorescence 635/667 nm, 0.5 µg/mL protein (AID 1183)
Conditions: small-molecule microarray binding, fluorescence 635 nm; higher = more signal

Compound	composite z-score
COCCOC(=O)N1C(=O)[C@@]2(c3cc(C#CCC(C(=O)OC)C(=O)OC)ccc31)[C@H](C(=O)Nc1nc3ccccc3s1)[C@H]1C(=O)O[C@H](c3ccccc3)[C@H](c3ccccc3)N1[C@@H]2c1ccc(OCCO)cc1	0.768
COC(=O)C1=CC(CCCO)=CC(c2cccs2)N(Cc2cc3c(cc2Br)OCO3)C=C1C(=O)OC (stereo not given)	0.763
CN1C(=O)C2C(C1=O)C1C=C(c3ccc(CO)cc3)C2C(C2CC2)N1C (stereo not given)	0.816
COCCCNC(=O)[C@@H]1c2ccccc2C(=O)N(Cc2ccc(OC(F)(F)F)cc2)[C@H]1c1ccc(CO)cc1	0.314
COCCCNC(=O)[C@@]1(CCC(=O)OC(C)(C)C)COC(c2ccc(OCCCO)cc2)=N1	0.732
O=C(O)[C@H](Cc1ccccc1)n1cc(C2(O)CCCCC2)nn1	0.0248
CN(C)CCCC[C@@H]1NC(=O)[C@@H]2C[C@H](C(=O)NCCCCCCNC(=O)CS)[C@H](c3ccc(O)cc3)N2C1=O	0.859
COC(=O)[C@@]1(Cc2ccc(OC)cc2)[C@H]2c3cc(C(=O)N4CCCC4)n(CCn4cc([N+](=O)[O-])nc4C)c3C[C@H]2CN1C(=O)c1ccccc1	0.359
[N-]=[N+]=NCc1ccccc1[C@@H]1OC(c2ccc(OCCCO)cc2)=N[C@]1(Cc1ccccc1N=[N+]=[N-])C(=O)O	0.722
C=CCOC(=O)[C@H]1[C@@H]2C(=O)O[C@@H](c3ccccc3)[C@@H](c3ccccc3)N2[C@@H](c2ccc(OCCOC(=O)[C@H]3C[C@H]4C(=O)N[C@@H](CC(C)C)C(=O)N4[C@H]3c3ccc(O)cc3)cc2)[C@]12C(=O)Nc1ccccc12	0.818
COc1ccc([Si](C)(C)[C@H]2[C@H](CC(=O)N3Cc4ccccc4C[C@H]3CO)O[C@@]3(C(=O)N(c4ccccc4)c4ccccc43)[C@@H]2C)cc1	0.765
N#Cc1ccc(-c2cccc(=O)o2)cc1	-0.0086
COCCOC(=O)N1C(=O)[C@@]2(c3ccccc31)[C@H](C(=O)N1CCN(c3ncccn3)CC1)[C@H]1C(=O)O[C@H](c3ccccc3)[C@H](c3ccccc3)N1[C@@H]2c1ccccc1OCCO	0.597
NC(=O)NCC#Cc1ccc2c(c1)[C@]1(C(=O)N2)[C@H](c2ccc(OCCO)cc2)N2[C@H](c3ccccc3)[C@H](c3ccccc3)OC(=O)[C@H]2[C@@H]1C(=O)O	-0.0846
COC(=O)[C@@]1(Cc2ccc(OC)cc2)[C@H]2c3cc(C(=O)N(C)C)[nH]c3C[C@H]2CN1C(=O)c1ccccc1	-0.197

Test system: not listed separately
Test: Plasmodium falciparum growth inhibition, primary screen, strain 3D7, DAPI fluorescence, 100 nL (AID 1184);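 note: parasites grown inside human red blood cells in medium with human serum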
Conditions: P. falciparum 3D7 growth, 3 d, higher = more signal

Compound	z-score
COc1cc(OC)c(C(O)C2C=CC3C(=O)N(c4ccccc4)C(=O)C3N2Nc2ccc(C(C)C)cc2)cc1Br (stereo not given)	-0.0986
CC(C)c1nc2cc(Br)ccc2c(=O)o1	-0.795
CN1C(=O)[C@@H]2[C@@H](CC(COc3ccccc3)=C3[C@@H](CCc4ccccc4)OB(O)C[C@@H]32)C1=O	1.52
O=C(NCCN1CCOCC1)[C@@H]1c2ccccc2C(=O)N(Cc2ccc(OC(F)(F)F)cc2)[C@H]1c1ccc(CO)cc1	-1.05
CN(C)c1ccc(C(O)C2C=CC3C(=O)N(Cc4ccccc4)C(=O)C3N2n2cnnc2)cc1 (stereo not given)	0.736
CC(C)C(O)C1C=CC2C(=O)NC(=O)C2N1Nc1ccccn1 (stereo not given)	0.17
COc1ccc([Si](C)(C)[C@@H]2[C@@H](CC(=O)N3Cc4ccccc4C[C@H]3CO)O[C@]3(C(=O)N(Cc4ccc(N5CCOC5=O)cc4)c4ccccc43)[C@H]2C)cc1	-1.82
COCCOC(=O)N1C(=O)[C@@]2(c3cc(C#CCC(C(=O)OC)C(=O)OC)ccc31)[C@H](C(=O)Nc1nc3ccccc3s1)[C@H]1C(=O)O[C@H](c3ccccc3)[C@H](c3ccccc3)N1[C@@H]2c1ccc(O)cc1	-1.52
COc1cc(CO)cc(I)c1O[C@H]1C=C(C(=O)NCCO)C[C@@H](NC2CCCCCC2)[C@@H]1O	-3.18
O=C(NC1CC1)[C@@H]1c2ccccc2C(=O)N(Cc2ccc(OC(F)(F)F)cc2)[C@H]1c1ccc(CO)cc1	0.599
CCOC(=O)C1=CC[C@@H](c2ccc(OC)cc2)N(S(=O)(=O)c2ccc(C)cc2)[C@H]1CC	-2.03
CC1CC/C=C\[C@H]2OC34C=CCN(C(C)(C)C)C(=O)[C@H]3N(CCCO)C(=O)[C@@H]4C2C(=O)O1 (stereo not given in full)	0.428
C=C(C)[C@@H]1CC=C(C(O)C2C=CC3C(=O)N(c4ccccc4)C(=O)C3N2Nc2ccc([N+](=O)[O-])cc2)CC1 (stereo not given in full)	-1.26
C=CCOC(=O)[C@@H]1[C@H]2C(=O)O[C@H](c3ccccc3)[C@H](c3ccccc3)N2[C@H](c2ccc(OCCOC(=O)[C@H]3C[C@H]4C(=O)NCC(=O)N4[C@H]3c3cccc(OCCO)c3)cc2)[C@@]12C(=O)Nc1ccc(I)cc12	-1.9
COC(=O)[C@H](Cc1ccccc1)N1CC2=CCCC=C[C@@H]2[C@H]1[C@H](O)Cc1ccccc1	-0.926
CC(=O)OCC1C2CC[C@H]3C(OCc4ccc(F)cc4C(F)(F)F)OC[C@]4(C)[C@H]3C2=C(CN4C(=O)OC(C)(C)C)[C@H](C)C1COC(C)=O (stereo not given in full)	-1.22
CC(=O)c1ccc(C(O)C2C=CC3C(=O)N(c4ccccc4)C(=O)C3N2Nc2ccc(C(C)C)cc2)cc1 (stereo not given)	-1.33
CC(C)NC(=O)[C@@]1(C)c2ccccc2C(=O)N(Cc2ccccc2)[C@H]1c1ccc(CO)cc1	-0.321

Compound	z-score
CCCCC(O)C1C=CC2C(=O)N(c3ccccc3)C(=O)C2N1Nc1ccc([N+](=O)[O-])cc1 (stereo not given)	-0.496
Cc1ccc(S[C@]2(C(=O)NC3CC3)CC(=O)N(C(C)C)[C@@H]2c2ccc(CO)cc2I)cc1	-1.63
COCCOC(=O)N1C(=O)[C@@]2(c3cc(C#CCC(C(=O)OC)C(=O)OC)ccc31)[C@H](C(=O)Nc1nc3ccccc3s1)[C@H]1C(=O)O[C@H](c3ccccc3)[C@H](c3ccccc3)N1[C@@H]2c1ccc(OCCO)cc1	-1.85
COC(=O)C1=CC(CCCO)=CC(c2cccs2)N(Cc2cc3c(cc2Br)OCO3)C=C1C(=O)OC (stereo not given)	-1.26
CN1C(=O)C2C(C1=O)C1C=C(c3ccc(CO)cc3)C2C(C2CC2)N1C (stereo not given)	-1.97
COCCCNC(=O)[C@@H]1c2ccccc2C(=O)N(Cc2ccc(OC(F)(F)F)cc2)[C@H]1c1ccc(CO)cc1	0.0414
COCCCNC(=O)[C@@]1(CCC(=O)OC(C)(C)C)COC(c2ccc(OCCCO)cc2)=N1	-0.547
O=C(O)[C@H](Cc1ccccc1)n1cc(C2(O)CCCCC2)nn1	0.074
CN(C)CCCC[C@@H]1NC(=O)[C@@H]2C[C@H](C(=O)NCCCCCCNC(=O)CS)[C@H](c3ccc(O)cc3)N2C1=O	-0.0596
COC(=O)[C@@]1(Cc2ccc(OC)cc2)[C@H]2c3cc(C(=O)N4CCCC4)n(CCn4cc([N+](=O)[O-])nc4C)c3C[C@H]2CN1C(=O)c1ccccc1	-1.73
[N-]=[N+]=NCc1ccccc1[C@@H]1OC(c2ccc(OCCCO)cc2)=N[C@]1(Cc1ccccc1N=[N+]=[N-])C(=O)O	-1.9
C=CCOC(=O)[C@H]1[C@@H]2C(=O)O[C@@H](c3ccccc3)[C@@H](c3ccccc3)N2[C@@H](c2ccc(OCCOC(=O)[C@H]3C[C@H]4C(=O)N[C@@H](CC(C)C)C(=O)N4[C@H]3c3ccc(O)cc3)cc2)[C@]12C(=O)Nc1ccccc12	-1.49
COc1ccc([Si](C)(C)[C@H]2[C@H](CC(=O)N3Cc4ccccc4C[C@H]3CO)O[C@@]3(C(=O)N(c4ccccc4)c4ccccc43)[C@@H]2C)cc1	-2.01
N#Cc1ccc(-c2cccc(=O)o2)cc1	0.944
COCCOC(=O)N1C(=O)[C@@]2(c3ccccc31)[C@H](C(=O)N1CCN(c3ncccn3)CC1)[C@H]1C(=O)O[C@H](c3ccccc3)[C@H](c3ccccc3)N1[C@@H]2c1ccccc1OCCO	-1.99
NC(=O)NCC#Cc1ccc2c(c1)[C@]1(C(=O)N2)[C@H](c2ccc(OCCO)cc2)N2[C@H](c3ccccc3)[C@H](c3ccccc3)OC(=O)[C@H]2[C@@H]1C(=O)O	-1.17
COC(=O)[C@@]1(Cc2ccc(OC)cc2)[C@H]2c3cc(C(=O)N(C)C)[nH]c3C[C@H]2CN1C(=O)c1ccccc1	-0.0305
